Values joined by “and” are separate entries in the source; they are usually repeats but may differ in a detail not shown here. Identical values can stand only once. Some structures have more than one record in an assay (separate samples or runs), and their calls can disagree. Active and inactive are the calls of the source. Rule for the calls: active = hit-call score of the fitted dose curve at least 0.9, where 1 is the maximum; inactive = score below 0.9.
Tests used:
[1] = read-out: TIMP metallopeptidase inhibitor 2 (TIMP2), TIMP2 (gene 7077); assay: BSK_KF3CT_TIMP2: BioMAP Diversity Plus: KF3CT Assay for TIMP metallopeptidase inhibitor 2 (TIMP2) Biomarker Activity (AID 2283071); settings: primary human keratinocytes with fibroblasts; actives raise or lower the signal
How it was run: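 Human primary keratinocyte/foreskin fibroblast co-culture dosed with chemical and sampled at 24 h. TIMP-2 levels quantified by ELISA; bidirectional fitting against DMSO negative control as baseline.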

[2] = read-out: Transforming growth factor beta 1 (TGFb1), TGFB1 (gene 7040); assay: BSK_KF3CT_TGFb1: BioMAP Diversity Plus: KF3CT Assay for Transforming growth factor beta 1 (TGFb1) Biomarker Activity (AID 2283072); settings: primary human keratinocytes with fibroblasts; actives raise or lower the signal
How it was run: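 Human keratinocyte plus foreskin fibroblast primary co-culture, dosed with chemical for 24 h. TGF-b1 quantified by ELISA. Activity fitted bidirectionally against DMSO negative control as baseline.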

[3] = read-out: C-C motif chemokine 2 (Homo sapiens) (UniProt P13500); assay: BSK_KF3CT_MCP1: BioMAP Diversity Plus: KF3CT Assay for Monocyte Chemoattractant Protein 1 (MCP1/CCL2) Biomarker Activity (AID 2283073); settings: primary human keratinocytes with fibroblasts; actives raise or lower the signal
How it was run: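 Human keratinocyte–foreskin fibroblast co-culture; MCP-1 measured by ELISA 24 h after dosing. Bidirectional fit vs DMSO; cytotoxicity tracked by SRB total protein in parallel cultures.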

[4] = read-out: Matrix Metallopeptidase 9 (MMP9), MMP9 (gene 4318); assay: BSK_KF3CT_MMP9: BioMAP Diversity Plus: KF3CT Assay for Matrix Metallopeptidase 9 (MMP9) Biomarker Activity (AID 2283074); settings: primary human keratinocytes with fibroblasts; actives raise or lower the signal;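 for AC50: MMP9 protein level quantified by ELISA in the co-culture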
How it was run: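 Keratinocyte plus foreskin fibroblast human primary skin co-culture was dosed with chemical and MMP-9 was quantified by ELISA 24 h later. Bidirectional curve fitting used DMSO as negative control and activity baseline.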

[5] = read-out: urokinase plasminogen activator (uPA), PLAU (gene 5328); assay: BSK_KF3CT_uPA: BioMAP Diversity Plus: KF3CT Assay for urokinase plasminogen activator (uPA) Biomarker Activity (AID 2283075); settings: primary human keratinocytes with fibroblasts; actives raise or lower the signal
How it was run: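 Human keratinocyte plus foreskin fibroblast primary co-culture exposed to chemical for 24 h. uPA levels were quantified by ELISA, and activity was fitted bidirectionally against a DMSO negative-control baseline.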

[6] = read-out: CD40, CD40 (gene 958); assay: BSK_LPS_CD40: BioMAP Diversity Plus: LPS Assay for CD40 Biomarker Activity (AID 2283076); settings: primary human HUVEC with PBMC; actives raise or lower the signal
How it was run: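 HUVEC plus PBMC co-culture stimulated with LPS; CD40 quantified by ELISA 24 h after compound dosing. Fitting was bidirectional relative to DMSO. SRB staining of parallel cultures flagged overt cytotoxicity.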

[7] = read-out: E-selectin (Homo sapiens) (UniProt P16581); assay: BSK_LPS_Eselectin: BioMAP Diversity Plus: LPS Assay for Eselectin Biomarker Activity (AID 2283077); settings: primary human HUVEC with PBMC; actives raise or lower the signal
How it was run: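 Human umbilical vein endothelial cells co-cultured with PBMC under LPS stimulation; cell-surface E-selectin measured by ELISA 24 h after dosing. Change in either direction versus DMSO, with SRB total-protein staining in parallel cultures for cytotoxicity.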

[8] = read-out: Interleukin-8 (IL8), CXCL8 (gene 3576); assay: BSK_LPS_IL8: BioMAP Diversity Plus: LPS Assay for Interleukin-8 (IL8) Biomarker Activity (AID 2283078); settings: primary human HUVEC with PBMC; actives raise or lower the signal
How it was run: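 Human umbilical vein endothelial cells co-cultured with PBMC, LPS-stimulated, exposed to compound for 24 h. IL-8 quantified by ELISA; fitted in both directions against DMSO, with SRB total-protein staining of parallel cultures for cytotoxicity.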

[9] = BSK_LPS_SRB: Viability Assessment in the BioMAP Diversity Plus: LPS Assay (AID 2283079); settings: primary human HUVEC with PBMC;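 note: total protein by sulforhodamine B absorbance as a cytotoxicity measure; measured one day after compound addition; fitted in both directions against DMSO so loss or gain of signal counts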
How it was run: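 Co-culture of human umbilical vein endothelial cells and PBMC, read 24 h after dosing. Total protein by 0.1% SRB staining after 10% TCA fixation, absorbance at 560 nm; bidirectional fit against DMSO.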

[10] = read-out: Monocyte Chemoattractant Protein-1 (MCP1), CCL2 (gene 6347); assay: BSK_LPS_MCP1: BioMAP Diversity Plus: LPS Assay for Monocyte Chemoattractant Protein-1 (MCP1) Biomarker Activity (AID 2283081); settings: primary human HUVEC with PBMC; actives raise or lower the signal;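 for AC50: secreted MCP-1 protein quantified by ELISA in culture supernatant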
How it was run: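 Human umbilical vein endothelial cells co-cultured with PBMC, LPS-stimulated; secreted MCP-1 measured by ELISA 24 h after compound addition. Bidirectional curve fitting against DMSO baseline; SRB total-protein staining in parallel cultures for cytotoxicity.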

[11] = BSK_LPS_PGE2: BioMAP Diversity Plus: LPS Assay for Prostaglandin E2 (PGE2) Biomarker Activity (AID 2283082); settings: primary human HUVEC with PBMC; actives raise or lower the signal;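 for AC50: secreted prostaglandin E2 measured by ELISA in LPS-stimulated co-culture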
How it was run: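 HUVEC plus PBMC co-culture stimulated with LPS; secreted PGE2 quantified by ELISA 24 h after chemical dosing. Activity fitted bidirectionally against DMSO as negative control and baseline; parallel SRB total-protein staining served as cytotoxicity check.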

[12] = read-out: Macrophage colony-stimulating factor (MCSF), CSF1 (gene 1435); assay: BSK_LPS_MCSF: BioMAP Diversity Plus: LPS Assay for Macrophage colony-stimulating factor (MCSF) Biomarker Activity (AID 2283083); settings: primary human HUVEC with PBMC; actives raise or lower the signal
How it was run: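 HUVEC–PBMC co-culture, M-CSF measured by ELISA 24 h after chemical dosing. Fitted in both directions relative to DMSO as negative control; overt cytotoxicity assessed by SRB total-protein staining in parallel cultures.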

[13] = read-out: Tissue Factor, F3 (gene 2152); assay: BSK_LPS_TissueFactor: BioMAP Diversity Plus: LPS Assay for Tissue Factor Biomarker Activity (AID 2283084); settings: primary human HUVEC with PBMC; actives raise or lower the signal
How it was run: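 Human umbilical vein endothelial cells co-cultured with PBMC were dosed with compound. Cell-surface CD142 was measured by ELISA 24 h later. Activity was fitted bidirectionally against DMSO, with SRB total-protein staining in parallel cultures for cytotoxicity.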

[14] = read-out: Tumor necrosis factor (Homo sapiens) (UniProt P01375); assay: BSK_LPS_TNFa: BioMAP Diversity Plus: LPS Assay for Tumour Necrosis Factor alpha (TNFa) Biomarker Activity (AID 2283085); settings: primary human HUVEC with PBMC; actives raise or lower the signal
How it was run: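 Human umbilical vein endothelial cells co-cultured with PBMC were exposed to test chemical and TNFa measured by ELISA 24 h after dosing. Bidirectional curve fitting was done relative to DMSO as negative control and baseline.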

[15] = read-out: Vascular cell adhesion molecule 1 (VCAM1), VCAM1 (gene 7412); assay: BSK_LPS_VCAM1: BioMAP Diversity Plus: LPS Assay for Vascular cell adhesion molecule 1 (VCAM1) Biomarker Activity (AID 2283086); settings: primary human HUVEC with PBMC; actives raise or lower the signal
How it was run: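 Human umbilical vein endothelial cells co-cultured with peripheral blood mononuclear cells under LPS stimulation were exposed to test chemical for 24 h. VCAM-1 levels were then measured by ELISA, with bidirectional curve fitting relative to DMSO as negative control and baseline.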

[16] = read-out: CD38, CD38 (gene 952); assay: BSK_SAg_CD38: BioMAP Diversity Plus: SAg Assay for CD38 Biomarker Activity (AID 2283087); settings: primary human HUVEC with PBMC; actives raise or lower the signal
How it was run: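 Fluorescence ELISA of cell-surface CD38 served as the read-out, with either increase or decrease fitted against DMSO controls. Cells were a human umbilical vein endothelium plus PBMC co-culture under SEB/TSST-1 stimulation, measured 24 h after dosing.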

[17] = read-out: CD40, CD40 (gene 958); assay: BSK_SAg_CD40: BioMAP Diversity Plus: SAg Assay for CD40 Biomarker Activity (AID 2283088); settings: primary human HUVEC with PBMC; actives raise or lower the signal
How it was run: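 HUVEC plus PBMC co-culture, superantigen-activated, with CD40 read by ELISA 24 h after dosing. Curves fitted in both directions against DMSO. Overt cytotoxicity checked by parallel SRB total-protein staining.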

[18] = read-out: CD69, CD69 (gene 969); assay: BSK_SAg_CD69: BioMAP Diversity Plus: SAg Assay for CD69 Biomarker Activity (AID 2283089); settings: primary human HUVEC with PBMC; actives raise or lower the signal;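 for AC50: cell surface CD69 protein quantified by ELISA with fluorescence detection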
How it was run: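 HUVEC co-cultured with PBMC were dosed with chemical, and CD69 was measured by ELISA with fluorescence read-out 24 h later. Bidirectional curve fitting used DMSO as negative control and activity baseline.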

[19] = read-out: Monocyte Chemoattractant Protein-1 (MCP1), CCL2 (gene 6347); assay: BSK_SAg_MCP1: BioMAP Diversity Plus: SAg Assay for Monocyte Chemoattractant Protein-1 (MCP1) Biomarker Activity (AID 2283090); settings: primary human HUVEC with PBMC; actives raise or lower the signal
How it was run: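 MCP-1 levels in the endothelial–PBMC SAg co-culture were quantified by ELISA at 24 h post-dosing; both increases and decreases versus DMSO scored. Cytotoxicity monitored by SRB total protein in parallel cultures.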

[20] = read-out: Interleukin-1 alpha (IL1a), IL1A (gene 3552); assay: BSK_LPS_IL1a: BioMAP Diversity Plus: LPS Assay for Interleukin-1 alpha (IL1a) Biomarker Activity (AID 2283080); settings: primary human HUVEC with PBMC; actives raise or lower the signal
How it was run: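 Human umbilical vein endothelial cells co-cultured with PBMC and stimulated with LPS; IL-1a measured by ELISA 24 h after dosing. Bidirectional fitting against DMSO; cytotoxicity checked by SRB staining in parallel cultures.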

Measured: AC50

Sequence of E-selectin (Homo sapiens) (P16581 whole entry, looked up): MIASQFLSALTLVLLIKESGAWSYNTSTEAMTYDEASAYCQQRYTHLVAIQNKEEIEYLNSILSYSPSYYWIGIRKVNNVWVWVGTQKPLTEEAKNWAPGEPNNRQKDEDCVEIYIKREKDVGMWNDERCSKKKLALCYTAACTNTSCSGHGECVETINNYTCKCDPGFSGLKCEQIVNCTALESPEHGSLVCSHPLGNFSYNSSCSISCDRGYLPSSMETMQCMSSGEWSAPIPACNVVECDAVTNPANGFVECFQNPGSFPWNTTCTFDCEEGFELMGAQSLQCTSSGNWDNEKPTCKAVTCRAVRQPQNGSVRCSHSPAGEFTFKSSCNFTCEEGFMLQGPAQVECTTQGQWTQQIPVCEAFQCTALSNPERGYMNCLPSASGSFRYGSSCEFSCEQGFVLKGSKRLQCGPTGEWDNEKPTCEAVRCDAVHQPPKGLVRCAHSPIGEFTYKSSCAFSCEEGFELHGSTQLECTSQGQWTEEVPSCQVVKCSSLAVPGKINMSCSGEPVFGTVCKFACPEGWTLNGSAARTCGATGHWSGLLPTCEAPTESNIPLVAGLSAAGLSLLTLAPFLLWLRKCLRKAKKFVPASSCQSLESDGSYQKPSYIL
Sequence of Tumor necrosis factor (Homo sapiens) (P01375 whole entry, looked up): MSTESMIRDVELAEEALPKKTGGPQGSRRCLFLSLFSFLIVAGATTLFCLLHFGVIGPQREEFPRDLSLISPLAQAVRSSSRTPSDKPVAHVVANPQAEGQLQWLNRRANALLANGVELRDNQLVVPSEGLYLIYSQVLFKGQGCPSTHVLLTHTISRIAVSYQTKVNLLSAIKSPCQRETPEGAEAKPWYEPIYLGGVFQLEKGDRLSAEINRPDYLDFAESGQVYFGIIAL

CC(=O)C(Cl)C(=O)N(C)C (configuration not stated)
active: [6] 15.5 µM | [7] 15.4 µM | [8] 13.6 µM | [10] 27 µM | [11] 7.26 µM | [12] 11.8 µM | [13] 9.35 µM | [14] 9.78 µM | [15] 20 µM | [16] 20 µM | [17] 20 µM | [18] 16.7 µM | [19] 20 µM
inactive: [1] | [2] | [3] | [4] | [5] | [9]

O=C(O)C(F)(F)C(F)(F)C(F)(F)C(F)(F)C(F)(F)C(F)(F)F
inactive: [2] | [3] | [4] | [5] | [6] | [7] | [8] | [9] | [20] | [10] | [11] | [12] | [13] | [14] | [15] | [16] | [17] | [18] | [19]
active: [8] 14.6 µM and 30 µM

O=C(O)C(F)(F)C(F)(F)C(F)(F)C(F)(F)C(F)(F)C(F)(F)C(F)(F)C(F)(F)C(F)(F)C(F)(F)F
inactive: [6] | [7] | [8] | [20] | [10] | [11] | [12] | [13] | [15] | [16] | [18] | [19]
active: [2] 5.59 µM | [3] 7.51 µM and 4.5 µM and 4.55 µM | [4] 6.03 µM and 3.85 µM and 4.19 µM | [5] 9.7 µM and 5.47 µM and 5.16 µM | [6] 29.5 µM | [8] 33.8 µM and 2.03 µM | [20] 29.6 µM | [10] 30.2 µM | [11] 22.3 µM | [12] 31.4 µM | [13] 30.2 µM | [15] 29.6 µM | [16] 37.4 µM | [17] 29.2 µM and 5.41 µM and 5.27 µM | [18] 30.5 µM | [19] 35.1 µM
